# Test results reported in publication PMC8384837, “Expanding the binding specificity for RNA recognition by a PUF domain”.
# Tests used:
# Assay in all cases: yeast three-hybrid, YBZ-1, SC-Leu-His + 0.5 mM 3-AT, 4 days
# Conditions in all cases: tags: N-Gal4 AD-HA kept; label: inside an RPR1-promoter hybrid RNA with tandem MS2 sites; ssRNA
# PUM1 PUF domain R7-KGQ = PUM1 PUF domain R7-KGQ (Homo sapiens, UniProt Q14671 828-1176, S1079K;N1080G;E1083Q)
# Procedure, shortened: (§1)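 Matching RNA elements and Pumilio-1 PUF domain libraries, randomized at the three base-contacting residues of every repeat, were co-expressed from a centromeric plasmid in strain YBZ-1 (LexA–MS2 coat fusion, HIS3 reporter). The repeat regions were PCR-amplified and Illumina-sequenced from cells grown four days on SC-Leu (input) or SC-Leu-His + 0.5 mM 3-AT (selection). The interaction score is the log change in variant frequency from input to selection. It is computed in log2, with a pseudocount of 1 for absent variants.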
# PUM1 PUF domain R7-RQN = PUM1 PUF domain R7-RQN (Homo sapiens, UniProt Q14671 828-1176, S1079R;N1080Q;E1083N)
# Chain of PUM1 PUF domain R7-RQN (Q14671 828-1176 S1079R/N1080Q/E1083N): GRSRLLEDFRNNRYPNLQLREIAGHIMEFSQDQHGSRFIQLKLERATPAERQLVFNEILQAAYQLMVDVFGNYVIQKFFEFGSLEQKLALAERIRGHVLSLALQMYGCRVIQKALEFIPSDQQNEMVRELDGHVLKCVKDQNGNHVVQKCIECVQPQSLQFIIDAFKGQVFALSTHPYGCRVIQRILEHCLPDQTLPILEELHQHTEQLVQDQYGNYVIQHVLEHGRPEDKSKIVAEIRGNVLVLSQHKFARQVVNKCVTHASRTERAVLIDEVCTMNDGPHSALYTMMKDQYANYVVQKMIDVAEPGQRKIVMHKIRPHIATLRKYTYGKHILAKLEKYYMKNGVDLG
# Procedure, shortened: as §1
# PUM1 PUF domain R5-GHS = PUM1 PUF domain R5-GHS (Homo sapiens, UniProt Q14671 828-1176, C1007G;R1008H;Q1011S)
# Procedure, shortened: as §1
# PUM1 PUF domain R5-WHV = PUM1 PUF domain R5-WHV (Homo sapiens, UniProt Q14671 828-1176, C1007W;R1008H;Q1011V)
# Procedure, shortened: as §1
# PUM1 PUF domain R6-TFS = target: T1, PUM1 PUF domain R6-TFS (Homo sapiens, UniProt Q14671 828-1176, N1043T;Y1044F;Q1047S)
# T1 sequence: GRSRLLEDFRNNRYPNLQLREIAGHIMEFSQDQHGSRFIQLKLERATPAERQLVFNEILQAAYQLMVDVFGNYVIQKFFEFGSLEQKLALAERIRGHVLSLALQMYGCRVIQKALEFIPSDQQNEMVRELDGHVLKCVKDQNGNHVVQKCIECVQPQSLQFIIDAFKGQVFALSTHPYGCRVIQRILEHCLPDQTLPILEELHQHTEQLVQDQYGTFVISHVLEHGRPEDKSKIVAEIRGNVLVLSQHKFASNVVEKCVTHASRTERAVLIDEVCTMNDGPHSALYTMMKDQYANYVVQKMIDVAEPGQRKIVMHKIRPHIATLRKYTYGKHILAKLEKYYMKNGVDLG
# Procedure, shortened: as §1
# PUM1 PUF domain R8-LFQ = PUM1 PUF domain R8-LFQ (Homo sapiens, UniProt Q14671 828-1176, N1122L;Y1123F)
# Chain of PUM1 PUF domain R8-LFQ (Q14671 828-1176 N1122L/Y1123F): as the sequence (Q14671 828-1176 S1079R/N1080Q/E1083N) above, with R252S, Q253N, N256E, N295L, Y296F counted along it
# Procedure, shortened: as §1
# PUM1 PUF domain R5-RWF = PUM1 PUF domain R5-RWF (Homo sapiens, UniProt Q14671 828-1176, C1007R;R1008W;Q1011F)
# Chain of PUM1 PUF domain R5-RWF (Q14671 828-1176 C1007R/R1008W/Q1011F): as the sequence (Q14671 828-1176 S1079R/N1080Q/E1083N) above, with C180R, R181W, Q184F, R252S, Q253N, N256E counted along it
# Procedure, shortened: as §1
# PUM1 PUF domain R3-MCR = PUM1 PUF domain R3-MCR (Homo sapiens, UniProt Q14671 828-1176, C935M;R936C;Q939R)
# Procedure, shortened: as §1
# PUM1 PUF domain R3-LSE = PUM1 PUF domain R3-LSE (Homo sapiens, UniProt Q14671 828-1176, C935L;R936S;Q939E)
# Chain of PUM1 PUF domain R3-LSE (Q14671 828-1176 C935L/R936S/Q939E): as the sequence (Q14671 828-1176 S1079R/N1080Q/E1083N) above, with C108L, R109S, Q112E, R252S, Q253N, N256E counted along it
# Procedure, shortened: as §1
# Chain of PUM1 PUF domain R7-KGQ (Q14671 828-1176 S1079K/N1080G/E1083Q): as the sequence (Q14671 828-1176 S1079R/N1080Q/E1083N) above, with R252K, Q253G, N256Q counted along it
sequence,measurement,setting,value
GGCUAGAACUAGUGGAUCCCCCGGCGCCCGGCGGCUCGAGCCCGGGUAAGUUUAAAUAGUCUGCAUGCCGCCGGGCGCCAUGCCUGCAGGUCGACUCUAGAAAACAUG,binding signal,PUM1 PUF domain R7-KGQ,5.56 log2 enrichment (interaction score)
same,binding signal,PUM1 PUF domain R7-RQN,3.78 log2 enrichment (interaction score)
GGCUAGAACUAGUGGAUCCCCCGGCGCCCGGCGGCUCGAGCCCGGGUAAGUGUAAAUAGUCUGCAUGCCGCCGGGCGCCAUGCCUGCAGGUCGACUCUAGAAAACAUG,binding signal,PUM1 PUF domain R5-GHS,3.25 log2 enrichment (interaction score)
same,binding signal,PUM1 PUF domain R5-WHV,1.26 log2 enrichment (interaction score)
same,binding signal,PUM1 PUF domain R6-TFS,4.51 log2 enrichment (interaction score)
GGCUAGAACUAGUGGAUCCCCCGGCGCCCGGCGGCUCGAGCCCGGGUAAGCGUAAAUAGUCUGCAUGCCGCCGGGCGCCAUGCCUGCAGGUCGACUCUAGAAAACAUG,binding signal,PUM1 PUF domain R8-LFQ,2.86 log2 enrichment (interaction score)
GGCUAGAACUAGUGGAUCCCCCGGCGCCCGGCGGCUCGAGCCCGGGUAAGUGUUAAUAGUCUGCAUGCCGCCGGGCGCCAUGCCUGCAGGUCGACUCUAGAAAACAUG,binding signal,PUM1 PUF domain R5-RWF,4.13 log2 enrichment (interaction score)
GGCUAGAACUAGUGGAUCCCCCGGCGCCCGGCGGCUCGAGCCCGGGUAAGUGUCAAUAGUCUGCAUGCCGCCGGGCGCCAUGCCUGCAGGUCGACUCUAGAAAACAUG,binding signal,PUM1 PUF domain R5-WHV,2.8 log2 enrichment (interaction score)
GGCUAGAACUAGUGGAUCCCCCGGCGCCCGGCGGCUCGAGCCCGGGUAAGUGUAAUUAGUCUGCAUGCCGCCGGGCGCCAUGCCUGCAGGUCGACUCUAGAAAACAUG,binding signal,PUM1 PUF domain R3-MCR,4.47 log2 enrichment (interaction score)
GGCUAGAACUAGUGGAUCCCCCGGCGCCCGGCGGCUCGAGCCCGGGUAAGUGUAAGUAGUCUGCAUGCCGCCGGGCGCCAUGCCUGCAGGUCGACUCUAGAAAACAUG,binding signal,PUM1 PUF domain R3-LSE,2.76 log2 enrichment (interaction score)
GGCUAGAACUAGUGGAUCCCCCGGCGCCCGGCGGCUCGAGCCCGGGUAAGUCUAAAUAGUCUGCAUGCCGCCGGGCGCCAUGCCUGCAGGUCGACUCUAGAAAACAUG,binding signal,PUM1 PUF domain R7-RQN,0.64 log2 enrichment (interaction score)
